Results on one molecule are retold here after PubChem BioAssay AID1561 (National Center for Advancing Translational Sciences (NCATS), 2009).

A number with no mark means an inactive call. The call rests on the fitted dose curve; in most records, active means well fitted curve in the direction sought with a large enough effect; inactive means no such curve, though single readings can be large or run the other way.

A short description of the experiment: Secondary Assay for lipid storage modulators. Cytotoxcity. Conditions: Drosophila S3 cells viability, CellTiter-Glo luminescence, 24 h; series mostly up to 46.1 µM; activity change, negative = cytotoxicity: at the top concentration. An excerpt:
NIH Molecular Libraries Probe Production Centers Network [MLPCN] NIH Chemical Genomics Center [NCGC] MLPCN Grant: TBA Assay Submitter (PI): Beller, Mathias; Max-Planck-Institut fur Biophysikalische Chemie, Germany. NCGC Assay Overview: Storing lipids as a reservoir for energy or the anabolism of elementary metabolites is a common feature of probably all cells and is conserved from bacteria to humans. The universal cellular lipid storage organelle is the so-called lipid storage droplet (LD). Although ubiquitous, LDs share a simple structure composed of a hydrophobic core that harbors the storage lipids, which is shielded by a droplet-specific phospholipid monolayer to which proteins are attached. The current model of LD biogenesis involves an incorporation of the lipid core into the membrane leaflets of the endoplasmic reticulum (ER) followed by a subsequent budding-like maturation of a LD, which ultimately pinches off. Once released, LD volume can increase by localized lipogenesis or fusion of existing droplet. Storage lipids are re-mobilized enzymatically by lipase activity. […]
Assay Protocol Summary: Cytotoxcity assay was performed with embryonic Drosophila S3 cells (Bloomington Drosophila Genomics Resource Center [DGRC]). […] Luminescence was detected on the Perkin Elmer ViewLux.
For the molecule `COC(=O)c1ccccc1NC(=O)c1ccc(F)cc1`, the “activity change, negative = cytotoxicity” value was -35.2%.
